PubChem BioAssay AID1839 (Johns Hopkins Ion Channel Center, 2009)
Screen size: about 2,400 compounds; about 220 (9.2%) were called active. The list comes from a sample in which actives are over-represented; it also holds similar structures and randomly drawn compounds. Unmarked numbers belong to inactive results.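 Rule for the calls: active = signal change above the mean of dofetilide-free buffer controls plus 3 SD, so a positive margin; inactive = the rest.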

Test: thallium signal changes without hERG – cell-based, CHO-K1 parental line, FluxOR thallium flux, counter-screen for hERG block protection project, confirmation (AID 1839);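 note: compounds applied alone with no dofetilide to cells lacking hERG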
Conditions: CHO-K1 parental cells, FluxOR thallium flux fluorescence; at 10 µM

Going from O=C(Nc1ccccc1)OCCCCCOC(=O)Nc1ccccc1 to O=C(O)c1ccccc1NC(=O)c1cc2ccccc2oc1=O, the signal change vs control minus 3*SD hit threshold (margin above threshold, higher = more increase) rises from -25.4% to -21.3%.

First: Cc1ccc(C)c(NC(=S)NC(=O)c2cncc(Br)c2)c1
Second: CCOC(=O)Cc1csc(NC(=S)NC(=O)c2ccccc2C)n1
The signal change vs control minus 3*SD hit threshold (margin above threshold, higher = more increase) of the first is lower: -24.9% for the first, -13.6% for the second.

First: CCCCCCC12CCC(C(=O)O)(CC1)CC2
Second: CCCn1c(SCC(N)=O)nc2c(c1=O)C1(CCCC1)Cc1ccccc1-2
The signal change vs control minus 3*SD hit threshold (margin above threshold, higher = more increase) of the first is lower: -8.9% for the first, -7.7% for the second.

First: O=c1c2[nH]c3ccccc3c2nc2n1CCCS2
Second: CCSc1nc2c(sc3ccccc32)c(=O)n1C(C)C
The signal change vs control minus 3*SD hit threshold (margin above threshold, higher = more increase) of the first is lower: -3.7% for the first, -0.8% for the second.

Going from C=CCNC(=O)c1ccccc1NC(=O)COc1ccc(OC)cc1 to COc1ccc(NC(=O)CSCC(=O)Oc2c(OC)cccc2OC)cc1, the signal change vs control minus 3*SD hit threshold (margin above threshold, higher = more increase) rises from -31.9% to -30.4%.

Going from COc1ccc(N2CCN(C(=S)NC(=O)c3cccs3)CC2)c([N+](=O)[O-])c1 to Cc1cccc(C(=O)NC(=S)N2CCc3ccccc3C2)c1, the signal change vs control minus 3*SD hit threshold (margin above threshold, higher = more increase) rises from -27.4% to -1.3%.

Going from COc1cc(/C=C/C(=O)N[C@@H](Cc2c[nH]c3ccccc23)C(=O)O)ccc1O to Cc1ccc2[nH]c(C(=O)O)c(-c3ccccc3)c2c1, the signal change vs control minus 3*SD hit threshold (margin above threshold, higher = more increase) rises from -19.7% to -18.6%.

Going from CCCCSc1nnc(CCC)n1N to CCn1c(SCC(N)=O)nc2sc3c(c2c1=O)CCCC3, the signal change vs control minus 3*SD hit threshold (margin above threshold, higher = more increase) rises from -30.7% to -14.4%.

Going from O=C(CC1CCCC1)Nc1ccc2c(c1)CCC2 to CC(C)CC(=O)Nc1ccc2c3c(cccc13)CC2, the signal change vs control minus 3*SD hit threshold (margin above threshold, higher = more increase) falls from -18.5% to -19.8%.

Going from CC1Cc2ccccc2N1C(=S)NC(=O)c1ccco1 (stereo not drawn) to O=C(NC(=S)N1CCCc2ccccc21)c1ccc(Br)cc1, the signal change vs control minus 3*SD hit threshold (margin above threshold, higher = more increase) rises from -28.6% to -8.9%.

Going from CC(Oc1ccc(Cl)cc1Cl)C(=O)NC(=S)N1CCc2ccccc21 (stereo not drawn) to CC(C)N(Cc1ccccc1)C(=S)NC(=O)C1(C)CC1(Cl)Cl (stereo not drawn), the signal change vs control minus 3*SD hit threshold (margin above threshold, higher = more increase) falls from -7.9% to -9.7%.

First: Cc1csc2ncc(C(=O)N3c4ccccc4CC3C)c(=O)n12 (stereo not drawn)
Second: CCOC(=O)c1[nH]c(=O)[nH]c1COC(=O)c1cc2ccccc2o1
The signal change vs control minus 3*SD hit threshold (margin above threshold, higher = more increase) of the first is higher: -16.4% for the first, -34.3% for the second.

Going from Oc1c(Cl)cc(CN2CCCCC2)c2cccnc12 to COc1ccc(-c2cc(C(=O)N3CCCC3)no2)cc1OC, the signal change vs control minus 3*SD hit threshold (margin above threshold, higher = more increase) rises from -25.2% to -5.8%.

Compared with Cc1cc(C(=O)NNC(=O)c2cccs2)nn1C(C)(C)C, Cc1cc(C)n(-c2nc3sc4c(c3c(=O)[nH]2)CCCC4)n1 is lower in signal change vs control minus 3*SD hit threshold (margin above threshold, higher = more increase): -25.3% for the first, -29.7% for the second.

Going from O=C(NN=C1c2ccccc2-c2ccccc21)c1ccccc1 to CCNC(=S)N/N=C1\C(=O)c2cccc3cccc1c23, the signal change vs control minus 3*SD hit threshold (margin above threshold, higher = more increase) rises from -27.5% to -16.8%.

Going from Cc1ccc(-c2n[nH]c(=S)nc2-c2ccc(C)cc2)cc1 to Cc1ccnc(N2CCC(C(=O)Nc3ccc(Oc4ccccc4)cc3)CC2)n1, the signal change vs control minus 3*SD hit threshold (margin above threshold, higher = more increase) falls from -27.5% to -28.4%.

First: CSc1nc2c(c(=O)[nH]1)C(c1ccc(F)cc1)CC(=O)N2 (stereo not drawn)
Second: COc1ccc(NC(=O)CCN2C(=O)C3C4C=CC(C4)C3C2=O)cc1 (stereo not drawn)
The signal change vs control minus 3*SD hit threshold (margin above threshold, higher = more increase) of the first is lower: -36% for the first, -35% for the second.

First: C=CCn1c(=S)[nH]c2sc3c(c2c1=O)CCC3
Second: COCCn1c(=S)[nH]c2sc3c(c2c1=O)CCCC3
The signal change vs control minus 3*SD hit threshold (margin above threshold, higher = more increase) of the first is lower: -7.2% for the first, -5.6% for the second.

First: COCCCn1c(=S)[nH]c2c(sc3ccccc32)c1=O
Second: O=c1c2c3c(sc2[nH]c(=S)n1Cc1ccco1)CCC3
The signal change vs control minus 3*SD hit threshold (margin above threshold, higher = more increase) of the first is lower: -36.9% for the first, -6.1% for the second.

First: C=CCn1c(=S)[nH]c2nc3c(cc2c1=O)CCCC3
Second: CCn1c(SC(C)C(=O)O)nc2sc3c(c2c1=O)CCC3 (stereo not drawn)
The signal change vs control minus 3*SD hit threshold (margin above threshold, higher = more increase) of the first is lower: -15.7% for the first, -5.9% for the second.

Compared with CCCn1c(SCC(=O)N2CCN(C(C)=O)CC2)nc2sc3c(c2c1=O)CCC3, COc1ccc(C(CC(=O)N2CCOCC2)c2c(O)cc(OC)cc2OC)cc1 (stereo not drawn) is lower in signal change vs control minus 3*SD hit threshold (margin above threshold, higher = more increase): -6.2% for the first, -27.3% for the second.

Compared with C=CCN(CC=C)C(=S)NC(=O)Cc1cccc2ccccc12, CCOC(=O)C1=C(O)/C(=C/c2ccc(OCC(=O)O)c(OC)c2)SC1=Nc1ccc(OCC)cc1 is lower in signal change vs control minus 3*SD hit threshold (margin above threshold, higher = more increase): -17.1% for the first, -28.1% for the second.

For CC1Cc2ccccc2N1C(=S)NC(=O)C1(C)CC1(Cl)Cl (stereo not drawn), the signal change vs control minus 3*SD hit threshold (margin above threshold, higher = more increase) was 11.2% (active).
For CC1Cc2ccccc2N1C(=S)NC(=O)c1ccc(Cl)cc1Cl (stereo not drawn), the signal change vs control minus 3*SD hit threshold (margin above threshold, higher = more increase) was 23.8% (active).
In the case of CC1Cc2ccccc2N1C(=S)NC(=O)c1cccc(Br)c1 (stereo not drawn), the signal change vs control minus 3*SD hit threshold (margin above threshold, higher = more increase) is reported as 48.8% (active).
For O=C(N/N=C1/C(=O)c2cccc3cccc1c23)c1ccc(Cl)cc1, the signal change vs control minus 3*SD hit threshold (margin above threshold, higher = more increase) was 41.5% (active).
For CCn1c(=S)[nH]c2sc3c(c2c1=O)CCCC3, the signal change vs control minus 3*SD hit threshold (margin above threshold, higher = more increase) was 8.5% (active).
With CCCn1c(=S)[nH]c2sc3c(c2c1=O)CCCC3 the signal change vs control minus 3*SD hit threshold (margin above threshold, higher = more increase) was 32.1% (active).
For C=CCn1c(=S)[nH]c2sc3c(c2c1=O)CCCC3, the signal change vs control minus 3*SD hit threshold (margin above threshold, higher = more increase) was 3.6% (active).
With COCCCn1c(=S)[nH]c2sc3c(c2c1=O)CCCC3 the signal change vs control minus 3*SD hit threshold (margin above threshold, higher = more increase) was 2.5% (active).
With CCn1c(=S)[nH]c2sc3c(c2c1=O)CCCCC3 the signal change vs control minus 3*SD hit threshold (margin above threshold, higher = more increase) was 37.1% (active).
